Source: PubChem BioAssay (National Center for Advancing Translational Sciences (NCATS))
Sampled rows, rich in hits. Any-hit rate of the full collection: about 7.3%.
IP6K1 inh – IP6K1 kinase inhibition; Q92551; IP6K1 kinase, ADP-Glo luminescence, 2 h; hits give low values; activity change, % (series mostly up to about 58 µM); 0.81% of 140,000 active; AID 1645851; in the data active = activity change below about -25%
Target sequence (Q92551 whole entry, looked up): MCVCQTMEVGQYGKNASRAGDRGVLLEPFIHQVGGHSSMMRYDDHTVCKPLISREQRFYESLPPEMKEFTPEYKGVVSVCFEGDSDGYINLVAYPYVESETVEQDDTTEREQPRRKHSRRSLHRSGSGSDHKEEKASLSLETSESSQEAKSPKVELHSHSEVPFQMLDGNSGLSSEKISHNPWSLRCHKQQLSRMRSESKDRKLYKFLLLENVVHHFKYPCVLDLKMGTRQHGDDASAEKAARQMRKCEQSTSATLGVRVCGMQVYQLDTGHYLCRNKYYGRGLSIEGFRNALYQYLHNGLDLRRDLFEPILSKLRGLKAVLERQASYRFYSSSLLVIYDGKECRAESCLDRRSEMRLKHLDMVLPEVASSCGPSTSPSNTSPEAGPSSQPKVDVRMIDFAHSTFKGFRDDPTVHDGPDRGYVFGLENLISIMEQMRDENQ
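ADP-Glo luminescence measures ADP made by human IP6K1 during a 2 h RT reaction with ATP/IP6 (mix at 1.3 mM/130 uM); top library doses 57.5 and 19.1 uM final.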
HEK293 viab – counter-screen for SNCA expression inhibitors: cell viability. HEK-293-SNCA-luc viability, GF-AFC fluorescence, 24 h. Potency, µM (series often up to 57.1 µM), for inactives: top-dose activity change, negative = cytotoxicity, usual class: cytotoxic. 0.12% of 150,000 active;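 also: potency is read from the fitted curve at half-maximal effect; 0% = DMSO-treated cells and -100% = medium-only wells without cells; nearly all actives have a fitted effect of over 30% in size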
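Cytotoxicity counterscreen: after 24 h compound treatment of genome-edited SNCA-luciferase HEK-293 cells, live-cell protease substrate GF-AFC read by fluorescence after 30 min; activity scaled between DMSO (0%) and medium-only (-100%), curves Hill-fitted.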
NIH3T3 tox – kills NIH 3T3 cells; NIH 3T3 viability, CellTiter-Glo ATP luminescence, 48-72 h; Potency, µM (doses to about 96.7 µM), without a hit: at the top dose activity change, negative = cytotoxicity, actives largely listed as inhibitors; 4.3% of 94,000 active; AID 1345082; also: potency is read from the fitted curve at half-maximal effect; nearly all actives have a fitted effect of over 55% in size
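ATP-dependent luminescence (CellTiter-Glo) served as the viability signal for NIH 3T3 cells treated with compound for 48 or 72 hr at 37 °C.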
FLuc inh – Photinus pyralis luciferase inhibition; P08659; purified P. pyralis luciferase, luminescence, biochemical; Potency, µM (highest dose often 115 µM), actives largely listed as inhibitors; 2.5% of 76,000 active; also: potency is read from the fitted curve at half-maximal effect; nearly all actives have a fitted effect of over 65% in size
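Cell-free enzyme assay, 10nM P. pyralis luciferase, luciferin and ATP each at 10uM. Inhibition profiled over a 6-point titration, read as luminescence.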
SNCA expr inh – reduces expression of the alpha-synuclein gene. HEK-293 SNCA-luciferase knock-in, luminescence, 24 h. Potency, µM (series often up to 57.2 µM), inactives show top-dose activity change, negative = inhibition, most hits filed as inhibitors. 0.17% of 140,000 active. AID 1671194;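 also: potency is read from the fitted curve at half-maximal effect; plate controls were DMSO cells for no effect and cell-free wells for full effect; nearly all actives have a fitted effect of over 45% in size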
HEK293 tox – cytotoxic compounds in HEK 293 cells | HEK 293 viability, ATP luminescence (CellTiter-Glo), 48-72 h | Potency, µM (highest dose often 115 µM), for inactives: at the highest dose activity change, negative = cytotoxicity, hits mostly inhibitors | 6.6% of 94,000 active; also: potency is read from the fitted curve at half-maximal effect; nearly all actives have a fitted effect of over 60% in size
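HEK 293 cells at 250 cells/well were exposed to compounds by pintool transfer for 48 or 72 hr at 37 degree Celsius, 5% CO2. Viability was read as ATP-coupled luminescence with CellTiter-Glo after 10 min at room temperature.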
* = called active by the depositor; i = inactive; ? = inconclusive; . = no result shown; [ ] = dose if it differs, or a comment. Unless noted, calls follow the shape of the dose curve; as a rule, active = well fitted curve in the direction sought with a large enough effect; inconclusive = small, poorly fitted or top-dose-only effect, or another doubt; inactive = no such curve, though single readings can be large; an effect the other way counts as inactive or inconclusive. Unless noted, % is scaled to controls: 0 for no effect and ±100 for the full control effect.

SMILES	IP6K1 inh	HEK293 viab	NIH3T3 tox	FLuc inh	SNCA expr inh	HEK293 tox
O=C(Nc1cccnc1)[C@@H]1C[C@@H](c2ccc(F)cc2)N(Cc2ccccc2)C1	-3	-10%[87.6 µM]	79µM*	i	-10%[87.6 µM]	?
CC1CCC(=O)CC(O)C(O)CC(=O)O1 (configuration not stated)	-9	-3%	.	.	.	.
COc1ncc(-c2cnc3[nH]cc(CC(=O)N4CCOCC4)c3c2)cn1	-7	-1%[87.6 µM]	79µM*	i	?	-18%[172 µM]
COCc1nc(C2CC(N)C2)cc(N(C)Cc2csc(C(C)C)n2)n1 (configuration not stated)	-17	-8%	-27%	i	-18%	-10%
CN(Cc1cccnc1)c1nc2c(c(=O)[nH]1)CCN(Cc1ccc(F)cc1Cl)CC2	0	-8%	?	i	-26%	?
CC1=C[C@@H](CNC(=O)c2cnccn2)[C@H](C(C)C)C[C@H]1Cc1nnc(-c2ccccc2F)o1	22	?	?	i	-2%	35µM*
COc1ccccc1-c1ncc(CNc2cc(C3CC(O)C3)ncn2)s1 (configuration not stated)	2	-8%	-64%	i	5%	32µM*
CCOCCn1c(=O)[nH]c2cc(C(=O)NCCc3ccc(C)s3)ccc21	-10	0%	-25%	40µM*	109%	?
CC1(c2ccccc2)N(Cc2ccccc2F)C(=O)OC12CCN(C(=O)Cc1ccc(O)cc1)CC2 (configuration not stated)	-9	-7%	22µM*	i	-3%	?
Cc1cccc(-c2[nH]c(C(C)(C)C)nc2-c2ccc3c(c2)OCO3)n1	.	-16%	.	.	-31%	.
COc1ncc(-c2ccc3ncn(-c4ccc(F)cc4F)c(=O)c3n2)cn1	14	-7%[87.6 µM]	?	i	30%[87.6 µM]	89µM*
COc1ccc(NC(=O)[C@@H]2C[C@H](c3ccc(F)cc3)N(Cc3ccccc3Cl)C2)cn1	10	?	22µM*	i	?	28µM*
O=C(N[C@H]1C[C@@H](CO)N(CCc2ccccc2)C1)c1cccnc1	0	-7%	-8%	i	0%	-1%
CC(C)CCN1CCOc2cc(C(=O)Nc3ccc4cn[nH]c4c3)ccc2C1	-1	-14%[87.6 µM]	?	?	3%[87.6 µM]	89µM*
O=C(NCc1ccc(Cl)cc1)c1ccnc2[nH]ccc12	4	0%[87.6 µM]	?	.	24%[87.6 µM]	?
O=C(NC[C@H]1O[C@H](Cc2cc(-c3ccc(F)cc3)on2)CC[C@@H]1O)c1ccccc1F	3	-1%[87.6 µM]	-26%[138 µM]	22µM*	27%[87.6 µM]	-30%[172 µM]
Cc1ccc(-c2cc(C(=O)NCc3cccc(F)c3)nn3cnnc23)cc1	-4	?	?	.	12%	?
COCCNC(=O)C1CCCCN1Cc1ccc(-c2cccs2)cc1 (configuration not stated)	-9	4%	?	.	3%	40µM*
CN(Cc1ccccc1)[C@H]1[C@H](O)[C@H](CO)O[C@@H]1CNCc1ccc(F)cc1	9	-2%	-11%	i	18%	-15%
CC(C)C(=O)N[C@H]1C[C@@H](Cc2cc(COc3ccccc3)on2)C1(C)C	8	?	63µM*	?	-6%[87.6 µM]	40µM*
CN(Cc1ccccc1)Cc1cc(CC2(NCc3ccccc3F)COC2)no1	7	-13%[87.6 µM]	?	i	6%[87.6 µM]	?
CS(=O)(=O)N1CCN(c2ccc3nnc(-c4ccccc4)n3n2)CC1	11	.	?	.	.	-2%
Cc1ccc([N+](=O)[O-])cc1S(=O)(=O)N1CCn2cccc2C1c1ccccc1 (configuration not stated)	-5	7%	.	.	-9%	.
COc1ccc(CC(=O)N2CCC(c3n[nH]c(=O)n3-c3ccc(C)cc3)CC2)cc1	-7	3%	32µM*	i	-3%	-8%
Cc1nnc(-c2cc(C(=O)NCC(C)C)ccn2)n1CCc1ccccc1	15	17%[87.6 µM]	?	i	62%[87.6 µM]	-23%[172 µM]
SMILES	IP6K1 inh	HEK293 viab	NIH3T3 tox	FLuc inh	SNCA expr inh	HEK293 tox
COc1cccc(-c2cc(C(=O)NCc3cccc(Cl)c3)c3cnn(C)c3n2)c1	8	.	22µM*	.	.	?
Cc1cc2cc(-c3c(C)noc3C)nc(NCCN(C)C)c2o1	-7	4%[87.6 µM]	?	i	4%[87.6 µM]	100µM*
CN(Cc1cc(C2CC2)n[nH]1)c1nccc(-c2cccnc2)n1	29	-1%	?	?	34%	?
CN(c1ccccc1)c1cc(=O)c2ccnc(Nc3cccnc3)c2o1	-10	-3%[87.6 µM]	10µM*	i	35%[87.6 µM]	?
O=C1Nc2ccccc2O[C@H]2C[C@@H]1N(C(=O)Cc1ccccc1)C2	2	7%[87.6 µM]	-1%[138 µM]	i	52%[87.6 µM]	1%[172 µM]
O=C(CN1C(=O)NC(c2ccc(Cl)cc2)C2=C1COC2=O)NCc1ccccc1Cl (configuration not stated)	0	6%	?	i	-16%	35µM*
COc1ccc(Cl)cc1-c1ccc2c(c1)C(=O)N1CCN(C(=O)CN)C[C@H]1C(=O)N2	26	-4%[87.6 µM]	100µM*	i	-8%[87.6 µM]	?
CCOC(=O)N1CCc2c(sc(NCc3ccc(OC)c(OC)c3OC)c2C(=O)Nc2ccc(OC)cc2OC)C1	6	-5%	.	.	?	.
CC(C)CNC(=O)c1cc(-c2ccccc2F)cc2c1OCCN2Cc1cccnc1	-21	?	45µM*	i	?	50µM*
O=c1[nH]c(=O)n([C@H]2C[C@@H](O)[C@@H](CO)O2)cc1I	.	-9%	.	.	18%	.
COCc1nc(C2CCCN(C(=O)Cc3ccccc3C)C2)no1 (configuration not stated)	20	-15%[12.5 µM]	i	i	-4%	-10%
COCc1ccc2c(c1)c(OC(C)(C)C(=O)NCc1cnccn1)nn2Cc1ccccc1	2	-2%	40µM*	i	20%	?
O=S(=O)(c1ccc2c(c1)OCCO2)N1CCC(Cc2nc(-c3cccnc3)n[nH]2)C1 (configuration not stated)	-4	-9%	-25%	i	10%	-1%
CC(CNC(=O)c1noc(-c2ccc3c(c2)OCO3)n1)c1ccccc1 (configuration not stated)	-13	-6%	?	i	5%	-21%
